Data on 19 compounds can be found in PubChem BioAssay (Tox21).

Where “and” joins values, the source holds several entries; their conditions need not be identical. Equal entries are not always repeated. Inconclusive results are not listed. Some compounds were tested as several samples or in several runs, with calls that do not always agree. Calls of active or inactive are those of the source. Unless noted, calls follow the shape of the dose curve; as a rule, active = well fitted curve in the direction sought with a large enough effect in the repeat runs; inconclusive = weak or mixed curves; inactive = no such curve, though single readings can be large; an effect the other way counts as inactive or inconclusive.

A short description of experiment [1]: qHTS assay to identify small molecule agonists of the RXR signaling pathway - cell viability counter screen (AID 1159529). Also: nearly all actives have a fitted effect of over 50% in size. Also: potency is read from the fitted curve at half-maximal effect. The method, boiled down: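 In this parallel viability measure, GeneBLAzer RXR-alpha HEK 293T cells (2% charcoal-stripped FBS) were given a 5 hr preincubation, treated with compounds 16 hr at 37 C, and read by CellTiter-Glo luminescence.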
(qHTS replaces the single test concentration by a dilution series.)

Experiment [2] in a line: qHTS assay to identify small molecule antagonists of the retinoid acid receptor (RAR) signaling pathway - cell viability counter screen (AID 1159551). Also: nearly all actives have a fitted effect of over 35% in size. Also: potency is read from the fitted curve at half-maximal effect. In outline: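 In this counter screen, the RARE-luciferase line C3RL4 was exposed for 6 h at 37 C and 5% CO2 to compounds with retinol at 1 uM final. Cellular ATP, read by luminescence, served as the viability measure.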
Experiment [3] is described as follows: qHTS assay to identify small molecule agonists of the retinoic acid receptor (RAR) signaling pathway (AID 1159553). Also: potency is read from the fitted curve at half-maximal effect. The settings on record: C3RL4 RARE luciferase reporter, agonist, 6 h; activation: at 73.3 µM (top of the series) unless noted. The method, boiled down: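 In this cell-based screen, 1,000 C3RL4 cells per well were cultured overnight, dosed with test chemicals in DMSO for 6 hr, and assessed for RARE luciferase luminescence.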

Experiment [4] in a line: qHTS assay to identify small molecule antagonists of the retinoic acid receptor (RAR) signaling pathway (AID 1159552; also: nearly all actives have a fitted effect of over 50% in size; also: potency is read from the fitted curve at half-maximal effect). The method, boiled down:
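C3RL4 RARE-luc cells, overnight plating; retinol 1 uM final added right after compound; 6 hr 37 C; luciferase read at 30 min RT.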

Experiment [5] concerns the target Retinoic acid receptor RXR-alpha (Homo sapiens) (UniProt P19793). The experiment is described as follows: qHTS assay to identify small molecule agonists of the RXR signaling pathway (AID 1159527; calls by dose curve; also: nearly all actives have a fitted effect of over 35% in size). In outline: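 16 hr incubation of compound-treated RXR-alpha-UAS-bla HEK 293T cells (2% charcoal-stripped FBS, 37 C) preceded a 2 hr room-temperature LiveBLAzer FRET substrate step and blue/green fluorescence measurement.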

The nature of experiment [6]: qHTS assay to identify small molecule antagonists of the estrogen related receptor (ERR) signaling pathway - cell viability counter screen (AID 1224818). In outline:
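Viability of ERR cells, CellTiter-Fluor fluorescence; 17.5 h compound exposure at 37 C, DMSO vehicle; 30 min reagent incubation at 37 C/5% CO2.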

A short description of experiment [7]: qHTS assay to identify small molecule antagonists of the estrogen related receptor signaling pathway with the pleiotropic PPARgamma coactivator (PGC) cell viability counter screen (AID 1224822; also: potency is read from the fitted curve at half-maximal effect). The method, boiled down: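 17.5 h compound treatment of PGC/ERR cells at 37 C; readout CellTiter-Fluor fluorescence; run alongside the PGC/ERR antagonist screen to flag cytotoxic compounds.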

The nature of experiment [8]: qHTS assay to identify small molecule agonists of the estrogen related receptor (ERR) signaling pathway (AID 1224820). The method, boiled down:
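After 6 h plating (2,000 cells/well) and 18 h compound treatment at 37 C, ERR cells were lysed with One-Glo and luminescence read after 30 min at room temperature.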

Experiment [9] relates to estrogen-related receptor alpha (ERRalpha) with PGC-1alpha coactivator, human. Briefly: qHTS assay to identify small molecule antagonists of the estrogen related receptor signaling pathway with the pleiotropic PPARgamma coactivator (PGC) (AID 1224821; calls by dose curve;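 also: lower luminescence signal means antagonism of PGC/ERR signalling; nearly all actives have a fitted effect of over 50% in size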). The method, boiled down: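 Luminescence from One-Glo luciferase reagent (30 min, room temperature) measured after 18 h compound treatment at 37 °C. Cells carry the PGC/ERR reporter and were seeded 6 h prior to dosing.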

Chain of Retinoic acid receptor RXR-alpha (Homo sapiens) (P19793 whole entry, looked up): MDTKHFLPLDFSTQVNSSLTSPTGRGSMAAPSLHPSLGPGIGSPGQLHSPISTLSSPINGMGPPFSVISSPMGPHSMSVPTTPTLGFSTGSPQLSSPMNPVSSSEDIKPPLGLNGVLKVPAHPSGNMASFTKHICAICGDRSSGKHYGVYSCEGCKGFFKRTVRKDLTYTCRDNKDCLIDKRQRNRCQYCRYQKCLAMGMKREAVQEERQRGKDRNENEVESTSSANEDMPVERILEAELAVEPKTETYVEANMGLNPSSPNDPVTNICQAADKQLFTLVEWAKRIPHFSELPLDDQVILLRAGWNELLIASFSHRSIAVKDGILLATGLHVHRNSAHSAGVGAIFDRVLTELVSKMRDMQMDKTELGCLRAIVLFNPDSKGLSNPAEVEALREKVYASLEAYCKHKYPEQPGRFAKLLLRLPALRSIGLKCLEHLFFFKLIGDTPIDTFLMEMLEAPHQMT

In the case of `N[C@@H](Cc1ccc(N(CCCl)CCCl)cc1)C(=O)O`, the Potency result in experiment [1], in experiment [2] and in experiment [3] was “inactive” each time.
Turning to `Oc1c(Cl)c(Cl)c(Cl)c(Cl)c1Cl`, the Potency entry in experiment [1], in [2], in experiment [4] and in [3] was “inactive” in each case.
For `O=C(O)CC[N+](=O)[O-]`, the Potency entry in experiment [5], in experiment [2], in experiment [4], in [3] and in experiment [7] was “inactive” each time. The result in [6] was inactive.
As to `C[C@]12CCC(=O)C[C@@H]1CC[C@@H]1[C@@H]2CC[C@]2(C)[C@@H](O)CC[C@@H]12`, the Potency entry in experiment [1], in experiment [2] and in experiment [3] was “inactive” throughout. In addition, the Potency in [4] is 42.7 µM (active) and inactive.
On to `CCN(CC)N=O`, for which the Potency result in [2], in experiment [4] and in experiment [3] was “inactive” each time.
Turning to `CC(C)(OOC(C)(C)c1ccccc1)c1ccccc1`, the Potency result in experiment [2], in [4] and in [3] was “inactive” throughout.
Turning to `OCC(O)CO`, the Potency entry in experiment [1], in experiment [2], in experiment [4] and in experiment [3] was “inactive” each time.
In the case of `CCN(N=O)C(N)=O`, the Potency result in [5], in experiment [2], in experiment [4] and in [3] was “inactive” throughout.
`O=S(=O)(Oc1ccc(Cl)cc1)c1ccc(Cl)cc1`: the Potency entry in experiment [1], in experiment [2], in experiment [4] and in experiment [3] was “inactive” in each case.
Take `O=c1oc2ccccc2c(O)c1C(CC(O)c1ccc(-c2ccc(Br)cc2)cc1)c1ccccc1` (stereo not given): the Potency entry in experiment [2] was “inactive”.
Take `CCC(=O)O[C@H]1CC[C@H]2[C@@H]3CCC4=CC(=O)CC[C@]4(C)[C@H]3CC[C@]12C`: the Potency entry in experiment [2] and in experiment [3] was “inactive” each time. Further, in experiment [4], the Potency was 48.6 µM (active) and inactive.
Take `O=C(Nc1ccc(Br)cc1)c1cc(Br)cc(Br)c1O`: the Potency in experiment [1] was 24.5 µM (active). Further, the Potency entry in [2], in experiment [4] and in experiment [3] was “inactive” each time.
On to `CCOc1cc(C=O)ccc1O`, for which the Potency entry in experiment [2], in experiment [4] and in [3] was “inactive” each time.
As for `Oc1cc(Cl)ccc1Oc1ccc(Cl)cc1Cl`, the Potency entry in experiment [5], in [8] and in [9] was “inactive” in each case. In addition, the Potency in [2] was 31.4 µM (active); in experiment [7], 38.6 µM (active).
In the case of `CC(C)=CC1C(C(=O)OCc2coc(Cc3ccccc3)c2)C1(C)C` (stereo not given), the Potency entry in [2], in experiment [4] and in experiment [3] was “inactive” each time.
Regarding `O=P(Oc1ccccc1)(Oc1ccccc1)Oc1ccccc1`, in experiment [2], the Potency result was “inactive”.
Turning to `Nc1ccncc1`, the Potency entry in [5], in [2] and in [7] was “inactive” throughout. Also, the compound was classed as inactive in experiment [6].
Regarding `NNC(N)=S`, the Potency in experiment [1] is 18.1 µM (active). Besides, the Potency entry in experiment [2] and in [4] was “inactive” in each case.
With `Cc1ccc(N)c(N)c1`, the Potency entry in experiment [2] and in experiment [4] was “inactive” in each case. In addition, in experiment [3], the Potency is 1.54 µM (active) and 1.22 µM (active).
